Holding throughout (format): functional
The target of experiment [1] is Solute carrier family 2, facilitated glucose transporter member 1 (Homo sapiens) (UniProt P11166). Nature of the experiment: ST_JUDE_LEISH: Cytotoxicity at 2uM final concentration against transgenic Leishmania Mexicana promastigotes LmGLUT1 that are glucose transport deficient and complemented with the human glucose transporter GLUT1. Activity is measured by DNA content using SYBR green in vitro.

Experiment [2] addresses Hexose transporter 1 (Plasmodium falciparum) (UniProt O97467). The experiment is described as follows: ST_JUDE_LEISH: Cytotoxicity at 2uM final concentration against transgenic Leishmania Mexicana promastigotes LmPfHT that are glucose transport deficient and complemented with the Plasmodium falciparum hexose transporter. Activity is measured by DNA content using SYBR green in vitro.

Experiment [3] has as its target Glucose transporter (Leishmania mexicana) (UniProt O61059). The experiment is described as follows: ST_JUDE_LEISH: Cytotoxicity at 2uM final concentration against transgenic Leishmania Mexicana promastigotes LmGT2 that are glucose transport deficient and complemented with the L. Mexicana glucose transporter 2. Activity is measured by DNA content using SYBR green in vitro.

Sequence of Solute carrier family 2, facilitated glucose transporter member 1 (Homo sapiens) (P11166 whole entry): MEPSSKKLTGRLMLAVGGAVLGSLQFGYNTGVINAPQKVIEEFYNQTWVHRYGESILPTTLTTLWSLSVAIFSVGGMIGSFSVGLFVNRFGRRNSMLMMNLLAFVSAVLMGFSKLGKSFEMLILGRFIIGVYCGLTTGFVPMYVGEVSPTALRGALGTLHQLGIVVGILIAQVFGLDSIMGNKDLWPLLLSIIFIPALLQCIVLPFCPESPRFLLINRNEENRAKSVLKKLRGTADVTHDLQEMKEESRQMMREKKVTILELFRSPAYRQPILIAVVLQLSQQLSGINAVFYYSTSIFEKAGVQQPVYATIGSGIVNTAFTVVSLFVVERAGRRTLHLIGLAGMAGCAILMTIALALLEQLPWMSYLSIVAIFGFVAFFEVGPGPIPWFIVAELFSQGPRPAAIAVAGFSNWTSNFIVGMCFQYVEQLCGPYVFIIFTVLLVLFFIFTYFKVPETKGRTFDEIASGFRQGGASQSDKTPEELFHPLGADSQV

By inhibition is commonly meant the relative decrease from the control value, in per cent. Consider `CCc1c(CCNCCCCCCNCCc2ccc(Br)cc2)ccc(O)c1O`, for which the inhibition is -0.07% in experiment [1], 0.74% in experiment [2] and 1.12% in experiment [3].

Regarding `CCCCCN1CCC(NS(=O)(=O)c2cccc(C(=O)Nc3ccc(Cl)cc3)c2)CC1`, the inhibition was -0.5% in experiment [1], 1.63% in experiment [2] and 2.4% in experiment [3].

`COc1cccc(-c2cccc(CNC3CCN(CC4Cn5c(=O)ccc6ccc(F)c4c65)CC3)c2)c1` (stereo unspecified): the inhibition in experiment [1] was found to be 6.16%; in experiment [2] it was 2.1%; in experiment [3], 1.71%.

`CN1N=C2c3ccccc3CCC2C1c1ccc(C#N)cc1` (stereo unspecified): the inhibition was determined as 12.4% in experiment [1], 9.98% in experiment [2] and 7.86% in experiment [3].

With `Cc1cccc2nc(-c3ccc(-c4cccc(NC(=O)NCc5cccc(F)c5)c4)s3)[nH]c12`, the inhibition in experiment [1] is -1.66%; in experiment [2] it was -0.47%; in experiment [3] it was -1.14%.

Take `CC(C)CCNc1nc2ccccc2nc1Nc1cccc(C(F)(F)F)c1`: the inhibition is 2.21% in experiment [1], 3.55% in experiment [2] and 2.32% in experiment [3].

With `COc1cc2c(cc1OC)CN(CCc1ccc(NC(=O)c3cc4cc(Cl)ccc4[nH]3)cc1)CC2`, the figures for the inhibition in experiment [1], in experiment [2] and in experiment [3] were 8.2%, 0.43% and 1.46%, respectively.

Turning to `COc1ccc(-c2cc(C(=O)N[C@@H](CC3CCCCC3)C(=O)NC3CCCc4ccccc43)ccc2O)cc1` (stereo partly specified), the inhibition in experiment [1] is 0.11%; in experiment [2], -0.02%; in experiment [3], 1.1%.

On to `Nc1nc(N)c2cc(S(=O)(=O)c3ccc4ccccc4c3)ccc2n1`, for which the values for the inhibition in experiment [1], in experiment [2] and in experiment [3] were 10.7%, 18.4% and 8.89%, respectively.

In the case of `Cc1cccc(Cn2ccc3c4c(N)nc(N)nc4ccc32)c1`, the inhibition in experiment [1] amounted to 80.8%; in experiment [2], 81.5%; in experiment [3] it was 81.5%.

`CC(C)(CNC(=O)[C@@H]1CCCN(Cc2ccc(Cl)cc2)C1)c1nc(-c2ccc(Cl)c(O)c2)c(-c2ccncc2)[nH]1`: the inhibition in experiment [1] was -1.45%; in experiment [2], 0.41%; in experiment [3], 0.77%.

In the case of `CCn1cnc2c(N3CCCC3=O)cc(C(=O)N[C@@H](Cc3ccccc3)[C@H](O)CNC3CCCCC3)cc21`, the inhibition in experiment [1] turned out to be 2%; in experiment [2], 1.91%; in experiment [3], 2.63%.

Regarding `O=C(C=Cc1cn(-c2ccccc2)nc1-c1ccccc1)N1CCN(c2ccncc2)CC1`, the inhibition in experiment [1] was 5.75%; in experiment [2] it was 5.64%; in experiment [3] it was 4.62%.

As for `O=C(Nc1ccc(N2CCCCC2)c(Cl)c1)c1ccc(Br)o1`, the inhibition in experiment [1] stood at 1.4%; in experiment [2] it was 2.17%; in experiment [3], 2.35%.

With `COc1cc(C=NNc2ccnc3cc(Cl)ccc23)ccc1O`, the inhibition in experiment [1] came to 2.02%; in experiment [2] it was 2.62%; in experiment [3], 3.46%.

Consider `CCn1c(=O)c(C(=O)Nc2cc(Cl)c(OC)cc2OC)nc2ccccc21`, for which the inhibition in experiment [1] turned out to be 11.7%; in experiment [2], 9.32%; in experiment [3] it was 10.5%.

`c1cncc(CN2CCCN(c3ccc4c(c3)CCN(Cc3ccc(-c5ncc[nH]5)cc3)CC4)CC2)c1`: the inhibition is 1.93% in experiment [1], 2.7% in experiment [2] and 2.25% in experiment [3].

Turning to `N#Cc1ccc(-n2cc(C(=O)Nc3ccc4c(c3)CCN(C3CCC3)CC4)c(C(F)(F)F)n2)cc1`, the values for the inhibition in experiment [1], in experiment [2] and in experiment [3] were 7.01%, 6.79% and 4.42%, respectively.

As for `Cc1ccc(C2(C)CN(CCCOc3cccc(-c4ccc(C(=O)NC(C)C)cc4)c3)CCO2)cc1` (stereo unspecified), the inhibition in experiment [1] was found to be 0.12%; in experiment [2] it was 4.27%; in experiment [3], 0.85%.

For the compound `CN(C)CCNc1ncnc2c1[nH]c1ccc(Cl)cc12`, the figures for the inhibition in experiment [1], in experiment [2] and in experiment [3] were 3.7%, 3.91% and 2.92%, respectively.

On to `CCCCCCCn1c2c(c(=N)c3c1CCC3)CCCC2`, for which the inhibition in experiment [1] was 92%; in experiment [2], 90.8%; in experiment [3] it was 80.1%.

As to `CCOC(=O)c1c(C)n(-c2ccccc2)c2ccc(OC(=O)COc3ccc(Cl)cc3Cl)cc12`, the inhibition in experiment [1] is 7.5%; in experiment [2], 6.74%; in experiment [3], 6.97%.

`Cc1cccc2nc(-c3cccc(-c4cccc(NC(=O)Nc5cccc(C#N)c5)c4)c3)[nH]c12`: the inhibition is 11.2% in experiment [1], 10.1% in experiment [2] and 10.3% in experiment [3].

Turning to `CCCC[C@H](NC(=O)O[C@H](COc1ccc(OCc2ccccc2)cc1)C(C)(C)C)C(=O)C(=O)Nc1cc[nH]n1`, the inhibition in experiment [1] was determined as 3.68%; in experiment [2], 3.22%; in experiment [3], 1.64%.

As to `O=C(NCC1CCN(C/C=C/c2ccccc2)CC1)Nc1ccc(Oc2ccccc2)cc1`, the inhibition was 6.42% in experiment [1], 8.3% in experiment [2] and 2.71% in experiment [3].

Consider `FC(F)(F)c1ccc2[nH]c(-c3cccc(-c4cccc(CNCC5CCCO5)c4)c3)nc2c1` (stereo unspecified), for which the inhibition was determined as 4.7% in experiment [1], 3.63% in experiment [2] and 3.26% in experiment [3].

As for `COc1ccc2ncc(Cl)c(CCN3CC[C@@H](CNCc4cc5c(cn4)OCS5)C3)c2n1`, the results for the inhibition in experiment [1], in experiment [2] and in experiment [3] were 6.89%, 7.89% and 12.2%, respectively.

Take `CCN(CC)CCN(Cc1ccc(-c2ccc(C(F)(F)F)cc2)cc1)C(=O)Cn1c(CCc2ccc(F)c(F)c2F)nc(=O)c2cccnc21`: the inhibition in experiment [1] is 0.59%; in experiment [2], 0.44%; in experiment [3] it was -0.8%.

As to `Cc1c(C)n(C2CCCCC2)c2ncnc(OC3CCN(CC(=O)N4CCCC4)CC3)c12`, the inhibition in experiment [1] was 1.06%; in experiment [2] it was 3.02%; in experiment [3], 1.38%.

Regarding `CC(=O)Nc1cccc(NC(=O)CSc2ccc(-c3nc4ccccc4[nH]3)cn2)c1`, the figures for the inhibition in experiment [1], in experiment [2] and in experiment [3] were 0.84%, -0.63% and -0.27%, respectively.

`COc1ccc(CN(C)CCCOc2ccc(NC(=O)C=Cc3ccc(C(C)(C)C)cc3)cc2)cc1OC`: the inhibition is 13.9% in experiment [1], 9.61% in experiment [2] and 9.75% in experiment [3].

As for `COc1ccc(NC(=O)[C@H](CC(C)C)Nc2cc(C)nc(NCC3CCCCC3)n2)cc1`, the results for the inhibition in experiment [1], in experiment [2] and in experiment [3] were 3.07%, 2.78% and 0.83%, respectively.
